# Screening results (PubChem BioAssay)
# Measles CPE: protection of cells from measles virus; Measles virus-infected cells, CPE protection, absorbance; protection (pct of control), % at 4 µM; hit rate 1.5% among 140,000; in the data active = protection mostly above about 24%, no sharp cut-off; inactive = mostly below about 26%
# sEH activator: soluble epoxide hydrolase (human) activation | purified human sEH enzymatic activity, activator screen | hit rate 0.04% among 91,000 | activation, % at 2 µM | P34913; in the data active = activation above about 37%
# Target sequence (P34913 whole entry, looked up): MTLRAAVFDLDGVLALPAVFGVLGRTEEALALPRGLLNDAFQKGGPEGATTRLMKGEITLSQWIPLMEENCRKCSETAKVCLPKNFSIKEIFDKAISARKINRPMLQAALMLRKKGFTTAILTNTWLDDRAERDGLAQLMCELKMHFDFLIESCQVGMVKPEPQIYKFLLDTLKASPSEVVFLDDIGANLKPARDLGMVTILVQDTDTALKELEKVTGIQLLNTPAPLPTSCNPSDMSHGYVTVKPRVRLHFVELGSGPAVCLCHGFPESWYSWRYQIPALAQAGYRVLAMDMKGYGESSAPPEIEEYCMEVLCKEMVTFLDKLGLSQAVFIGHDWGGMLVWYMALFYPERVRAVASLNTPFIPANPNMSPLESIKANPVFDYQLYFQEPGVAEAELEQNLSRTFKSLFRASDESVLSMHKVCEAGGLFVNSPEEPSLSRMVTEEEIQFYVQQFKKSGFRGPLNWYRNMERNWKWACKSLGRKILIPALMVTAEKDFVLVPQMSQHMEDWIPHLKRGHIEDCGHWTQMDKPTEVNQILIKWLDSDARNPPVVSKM
# cytoskel mod: alters cytoskeleton assembly in HUVEC cells | HUVEC TNFa F-actin phalloidin imaging, high content | inhibition, % at 2 µM | hit rate 0.18% among 91,000;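 active = inhibition above the batch mean plus 3 SD and confirmed as a hit by visual image inspection, cut at about 30% in these data, passing the limit was not always enough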
# Candida biofilm: kills Candida albicans biofilms | C. albicans biofilm + clotrimazole, Alamar Blue | inhibition, % at 6 µM | hit rate 0.14% among 85,000 | AID 834;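 active = inhibition above 20%; inactive = inhibition below 20%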;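 note: preformed 24 hr biofilms exposed to compound for 48 hr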
# sEH inh: blocks human soluble epoxide hydrolase activity; P34913; recombinant human sEH enzymatic activity assay; inhibition, % at 2 µM; hit rate 0.34% among 91,000; AID 707; in the data active = inhibition above about 80%
# Numbers stand for hits; i = inactive; nt = not tested or not shown. An excerpt weighted towards active compounds, which were near 1.9% of everything screened.
SMILES,Measles CPE,sEH activator,cytoskel mod,Candida biofilm,sEH inh
CCOc1cc(/C=N/O)ccc1OCc1ccc(F)cc1,i,nt,nt,nt,nt
CCCCNC(=O)CSc1cc(=O)n(C)c2ccccc12,i,nt,31,i,nt
O=C(O)CCn1cc(/C=C/C(=O)c2ccc(Cl)cc2)c(-c2ccc(Br)cc2)n1,i,nt,nt,nt,nt
Cc1ccc(C(=O)c2c[nH]c(C(=O)NCc3cccnc3)c2)cc1,28,i,i,nt,i
CC(C)Oc1ccc2ccccc2c1C=O,23.8,i,i,nt,i
CCCN(CCC)C(=O)CC(c1ccccc1)c1cc(C)ccc1O (stereo unspecified),i,i,i,i,i
COc1ccc(S(=O)(=O)Cc2ccc(C(=O)NCc3cccnc3)o2)cc1,i,i,i,i,i
CC(=O)N(C(C)=O)S(=O)(=O)c1ccc(N=NN2CCCCC2)cc1,i,nt,nt,nt,nt
COc1c2c(nc3occc13)C(CCC(C)(C)O)(OC)C(O)CC2 (stereo unspecified),76.0,i,i,i,i
O=C(Cc1ccccc1)NCC(=O)OCc1ccc([N+](=O)[O-])cc1,i,nt,nt,nt,nt
COc1cc(N2CCCC2)c(OC)cc1/C=c1/sc2nc3ccccc3n2c1=O,i,nt,31,i,nt
Cc1ccnc(NS(=O)(=O)c2cnc(Cl)c(Br)c2)c1,i,nt,nt,nt,nt
CSc1nnc(-c2sc3cc(C(F)(F)F)cnc3c2-c2cccnc2)n1C,i,i,i,54,i
Cc1ccc(NC(=S)N(Cc2ccco2)C2CCN(C(C)C)CC2)cc1,39,nt,nt,nt,nt
CCN1CCN(c2nc3c(c(=O)[nH]c(=O)n3C)n2CCCSc2ncccn2)CC1,i,i,i,i,i
COC(=O)CC1Oc2ccccc2N(Cc2ccccc2)C1=O (stereo unspecified),i,nt,nt,i,nt
CCc1cccc(NC(=O)Cc2ccc([N+](=O)[O-])cc2)c1,i,nt,nt,nt,nt
CCc1cccc(NC(=O)Cn2cccc2)c1,50,i,i,i,i
COCCN(C(=S)Nc1ccc(OC)cc1)C1CCN(C(C)C)CC1,i,nt,nt,nt,nt
COC(=O)[C@@H]1C2CCC(C(=O)Nc3ccccc3)(CC2)[C@@H]1C(=O)OC,48,i,i,i,i
CCc1c(C(=O)NCc2ccccc2Cl)[nH]c(C)c1C(C)=O,34,nt,i,i,nt
CCOc1ccc(NC(=O)Nc2ccc3c(c2)N(C)C(=O)CS3)cc1,41,nt,nt,i,nt
COc1ccc(CCNC(=O)c2cc(-c3ccccc3OC)on2)cc1OC,45,i,i,i,i
CC(=O)O[C@H]1C[C@@]2(C)[C@@H](C[C@@H](O)[C@H]3[C@@]4(C)CC[C@@H](O)[C@@H](C)C4CC[C@@]32C)/C1=C(\CCC=C(C)C)C(=O)O (stereo partly specified),i,nt,nt,nt,nt
CCNC(=S)N/N=C/c1cn(Cc2ccc(F)cc2)c2ccccc12,29,nt,nt,nt,nt
SMILES,Measles CPE,sEH activator,cytoskel mod,Candida biofilm,sEH inh
c1ccc(-c2nnc(CN3CCC4(CC3)OCCO4)o2)cc1,i,i,i,i,i
Cc1ccc(C2CC(c3ccc(Cl)cc3)=NNC2=O)cc1 (stereo unspecified),49.0,i,i,i,i
CSC1=NCCN1C(=O)Cc1cccs1,i,i,i,i,i
COc1ccc(C(=O)Nc2nc(-c3cccs3)cs2)cc1,i,i,i,i,i
Cc1ccc(-c2nc3ccccn3c2NC(=O)c2ccco2)cc1,i,i,i,i,i
O=C(CSc1nnc(-c2cccnc2)o1)Oc1ccccc1,44,i,i,nt,i
Cc1cc(C)c(C#N)c(SCc2nc3ccccc3[nH]2)n1,i,i,34,nt,i
COc1ccc(N/C(=C(/C(Cl)=C(Cl)Cl)[N+](=O)[O-])n2nnc3ccccc32)cc1OC,52,i,nt,i,i
O=C(Cc1sc(Nc2ccccc2)nc1-c1ccccc1)NCc1ccccc1,i,nt,nt,nt,nt
Cc1c(Cl)cnc(NC(=O)CSc2nncs2)c1Cl,i,nt,nt,nt,nt
COc1ccc(/C=N/Nc2ccc(C(F)(F)F)cc2[N+](=O)[O-])cc1O,i,nt,nt,nt,nt
Cc1sc(NC(=O)c2ccco2)c(C(c2cccnc2)N2CCN(c3ccc(F)cc3)CC2)c1C (stereo unspecified),i,nt,nt,i,nt
CCCCCC(=O)Nc1ccc2oc(-c3cncc(Br)c3)nc2c1,i,i,i,i,82.4
Cc1cc([N+](=O)[O-])ccc1NC(=O)Cc1ccc(F)cc1,53,nt,nt,nt,nt
Cc1ccc(-n2c(C)cc(/C=N/Nc3ccc([N+](=O)[O-])cn3)c2C)cc1,i,i,i,nt,i
COc1ccccc1/C=C(\NC(=O)c1ccc(OC)c(OC)c1)C(=O)Nc1cc([N+](=O)[O-])ccc1C,i,nt,nt,nt,nt
Cc1ccc(Cn2ccc(=O)c(Cc3c(Cl)cccc3Cl)c2C)cc1,i,i,i,nt,90
C=CCN=c1scc(-c2ccc(F)cc2)n1/N=C/c1ccccn1,i,nt,nt,nt,nt
COc1ccc(OCC(=O)N2CCN(C(=O)c3ccco3)CC2)cc1,i,41,i,i,i
NCCn1c(-c2ccccc2)cc(C(=O)O)c1-c1ccccc1F,i,nt,nt,nt,nt
N#CC(C#N)=C1CCc2ccccc2N1,59,i,i,i,i
N#Cc1c(Nc2ccccc2)sc(C(=O)c2ccccc2)c1N,68,i,i,nt,i
FC(F)(F)c1cccc(NCc2cn3cccnc3n2)c1,55,i,i,i,i
O=C(CN1C(=O)NC2(CCCCC2)C1=O)NCc1cccs1,i,nt,nt,nt,nt
Cc1cc(C(=O)Cn2cncn2)c(C)n1CCc1ccc(F)cc1,67.9,i,i,i,i
SMILES,Measles CPE,sEH activator,cytoskel mod,Candida biofilm,sEH inh
COc1ccccc1CNC(=O)CSc1nc(N)c(C#N)c(-c2cccs2)c1C#N,i,nt,i,i,nt
COc1ccnc(Oc2ccc(F)cc2)c1C(=O)N/C=N/OCc1ccc(Cl)cc1Cl,29,i,i,nt,i
O=C(Nc1ccc(Cl)c(Cl)c1)c1ccc(Cn2c(=O)[nH]c3ccsc3c2=O)cc1,23,nt,nt,nt,nt
Cc1cc(C)n(C(=O)C(C)N2C(=O)c3ccccc3C2=O)n1 (stereo unspecified),39,nt,nt,i,nt
O=C(CSc1nnc(NC(=O)C2CC2)s1)NCc1ccco1,i,nt,nt,nt,nt
O=C(O)c1ccc(N2Cc3ccccc3C2)cc1O,70.7,i,i,nt,i
